Measurements: the supplement of paper PMC5919970
In all, about 2,000 compounds were measured (“fractional viability relative to vehicle”: median about 0.91, lowest 2% from about 0.045 on). Only a selection was taken, and the lowest values are over-represented in it overall.

Test system: TYKNU
Assay: fractional viability relative to vehicle; TYKNU is a high-grade serous ovarian cancer line; higher = less growth inhibition
Settings: 72 h
Procedure, shortened: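 TYKNU control cells or lentiCRISPRv2 knockout derivatives were seeded at 500 cells per well into drug-stamped 384-well plates holding a ~2100-compound library at 2 or 10 μM, in duplicate. Cells were grown at 37 °C in 5% CO2 in RPMI 1640 with 10% FBS, and drug treatment lasted 72 h. Viability was read by Cell Titer Glo luminescence. Duplicate treatment wells were averaged and normalised to duplicate control wells from the same plate position.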

[1] = 2uM, genotype: DNM1L knockout (sgDNM1L #1)
[2] = 2uM, genotype: sgCTRLA1 (non-targeting control)
[3] = 10uM, genotype: DNM1L knockout (sgDNM1L #1)
[4] = 10uM, genotype: sgCTRLA1 (non-targeting control)

| Structure (SMILES) | fractional viability [1] | fractional viability [2] | fractional viability [3] | fractional viability [4] |
| --- | --- | --- | --- | --- |
| Cc1ccc(NC(=O)c2cccc(C(C)(C)C#N)c2)cc1Nc1ccc2ncn(C)c(=O)c2c1 | 0.244 | 0.283 | 0.27 | 0.31 |
| CN(C)Cc1cccc(N=C(c2ccccc2)c2c(O)[nH]c3cc(C(=O)N(C)C)ccc23)c1 | 1.01 | 0.843 | 0.588 | 0.574 |
| CCNC(=O)C#Cc1ccc2c(C(=Nc3ccc(CN(C)C)cc3)c3ccccc3)c(O)[nH]c2c1 | 0.122 | 0.0962 | 0.0494 | 0.0319 |
| O=C([C@@H](Cc1cccc(C(F)(F)F)c1)NS(=O)(=O)c1cc(F)c2c(c1)CCNC2)N1CCCC1 | 0.927 | 1.04 | 0.863 | 0.888 |
| CC(C)CCNC(=O)[C@H](CC(C)C)NC(=O)[C@H]1O[C@@H]1C(=O)O [Loxistatin Acid (E-64C)] | 0.865 | 0.938 | 0.959 | 0.802 |
| CCCCC(=O)N(Cc1ccc(-c2ccccc2-c2nnn[nH]2)cc1)[C@H](C(=O)O)C(C)C.CCOC(=O)[C@H](C)C[C@@H](Cc1ccc(-c2ccccc2)cc1)NC(=O)CCC(=O)O | 0.864 | 0.941 | 0.769 | 0.732 |
| CN1CCN(S(=O)(=O)c2ccc(-c3cnc(N)c(C(=O)Nc4cccnc4)n3)cc2)CC1 | 0.731 | 1.08 | 0.346 | 0.474 |
| O=C(O)C(Cc1ccccc1[N+](=O)[O-])=NNc1nc(-c2ccc(Cl)c(Cl)c2)cs1 (mixture of isomers) | 0.727 | 0.775 | 0.717 | 0.573 |
